This note sets out measurements from PubChem BioAssay (NCATS).

Records with an inconclusive call do not appear. A call without a number means that no potency is given here. Activity calls are given as the source filed them. The call rests on the fitted dose curve; in most records, active means well fitted inhibition curve with a large enough effect; inconclusive means small, poorly fitted or top-dose-only effect; inactive means flat fitted curve, though single readings scatter.

This assay in a line: P-glycoprotein substrates identified in KB-8-5-11 adenocarcinoma cell line, qHTS therapeutic library screen (AID 1346987). Further: nearly all actives have a fitted effect of over 65% in size. As to conditions: KB-8-5-11 (P-gp overexpressing) viability, CellTiter-Glo, 72 h; series mostly up to 44.5 µM. Put shortly: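 Compounds are pinned in dose-response onto KB-8-5-11 cells (500 cells/well, colchicine-free medium) and left 72 h at 37 degree C. CellTiter-Glo luminescence then yields AC50 values.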
(In general: Quantitative high-throughput screening tests each substance at several concentrations.)
In the case of `Nc1c(N=Nc2ccc(-c3ccc(N=Nc4cc(S(=O)(=O)O)c5ccccc5c4N)cc3)cc2)cc(S(=O)(=O)O)c2ccccc12`, the Potency entry was “inactive”. Regarding `CC(C)C(=O)c1cn(CC(=O)COc2ccc(Oc3ccccc3)cc2)c2ccc(C(=O)O)cc12`, the Potency entry was “inactive”. For `COc1cc(C[C@H]2COC(=O)[C@@H]2Cc2ccc(O)c(OC)c2)ccc1O`, the Potency entry is “inactive”. On to `CC(=O)OC[C@@]12[C@@H](OC(C)=O)C[C@@H](C)[C@](C)([C@@H]3C[C@H]4C=CO[C@H]4O3)[C@H]1CCC[C@]21CO1`, for which the Potency entry was “inactive”. With `COc1ncc(-c2ccc3c(Nc4cc(Oc5cc(F)cc(F)c5)cc(C(=O)O)c4)c(S(=O)(=O)NC4CC4)cnc3c2)c(OC)n1` the entry was “inactive”; with `CC(C)C1(O[C@@H]2O[C@H](CO)[C@@H](O)[C@H](O)[C@H]2O)CC=C(CO)CC1` (some centres undefined), “inactive”. For the molecule `CC[C@H]1OC(=O)[C@H](C)[C@@H](OC2C[C@@](C)(OC)[C@@H](O)[C@H](C)O2)[C@H](C)[C@@H](OC2O[C@H](C)C[C@H](NC)[C@H]2O)[C@](C)(O)C[C@@H](C)CN(C)[C@H](C)[C@@H](O)[C@]1(C)O` (some centres undefined), the Potency entry is “inactive”. As for `CC(=O)N[C@@H](CC(=O)N[C@@H](CCC(=O)O)C(=O)O)C(=O)O`, the Potency entry was “inactive”. With `CN1C(=O)N[C@@H](Cc2c[nH]c3c(Cl)cccc23)C1=O` the entry was “inactive”.
